Target: Tyrosine-protein kinase ABL1 (Homo sapiens) (UniProt P00519)
Settings: at 0.1 µM

Tyrosine-protein kinase ABL1 (Homo sapiens), sequence (P00519 whole entry): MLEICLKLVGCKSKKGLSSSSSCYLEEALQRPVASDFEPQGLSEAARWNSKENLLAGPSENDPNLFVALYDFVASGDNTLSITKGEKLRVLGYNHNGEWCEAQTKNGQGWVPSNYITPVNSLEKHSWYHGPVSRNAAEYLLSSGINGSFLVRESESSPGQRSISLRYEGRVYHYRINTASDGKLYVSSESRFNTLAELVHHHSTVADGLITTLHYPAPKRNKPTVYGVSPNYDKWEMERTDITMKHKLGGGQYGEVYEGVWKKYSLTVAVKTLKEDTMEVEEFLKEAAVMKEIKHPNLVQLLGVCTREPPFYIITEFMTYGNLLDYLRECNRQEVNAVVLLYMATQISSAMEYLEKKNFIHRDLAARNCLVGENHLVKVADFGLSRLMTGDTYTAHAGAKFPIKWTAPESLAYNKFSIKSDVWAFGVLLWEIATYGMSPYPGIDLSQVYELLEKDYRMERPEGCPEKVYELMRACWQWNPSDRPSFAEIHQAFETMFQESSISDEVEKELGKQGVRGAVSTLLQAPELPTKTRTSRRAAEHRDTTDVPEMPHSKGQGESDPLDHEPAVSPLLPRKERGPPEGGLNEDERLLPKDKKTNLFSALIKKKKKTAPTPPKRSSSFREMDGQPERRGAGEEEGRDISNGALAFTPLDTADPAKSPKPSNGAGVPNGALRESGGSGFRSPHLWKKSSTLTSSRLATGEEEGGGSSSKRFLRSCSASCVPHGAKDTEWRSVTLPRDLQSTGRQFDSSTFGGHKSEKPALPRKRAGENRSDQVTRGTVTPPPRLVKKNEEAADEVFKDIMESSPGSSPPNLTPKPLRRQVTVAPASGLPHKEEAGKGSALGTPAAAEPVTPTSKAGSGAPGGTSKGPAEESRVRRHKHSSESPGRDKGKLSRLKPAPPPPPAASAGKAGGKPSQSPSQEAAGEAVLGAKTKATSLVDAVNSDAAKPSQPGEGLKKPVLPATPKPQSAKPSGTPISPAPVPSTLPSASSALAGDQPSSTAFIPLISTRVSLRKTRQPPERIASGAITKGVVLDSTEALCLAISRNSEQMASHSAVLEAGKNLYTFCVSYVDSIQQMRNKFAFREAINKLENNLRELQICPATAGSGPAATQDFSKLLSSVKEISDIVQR

Compound	inhibition [%]
Cc1ccc(NC(=O)CC2CC2)cc1-c1ccc(C(=O)NCC2CC2)cc1	6.36
Cc1ccc(Nc2ccnc(Nc3cccc(C(N)=O)c3)n2)cc1O	56.4
CN(c1ccc(NC(=O)Nc2ccc(OC(F)(F)F)cc2)cc1)c1ccnc(Nc2cccc(S(N)(=O)=O)c2)n1	14.3
CS(=O)(=O)CCNCc1nc(-c2ccc3ncnc(Nc4ccc(OCc5cccc(C(F)(F)F)c5)cc4)c3c2)cs1	3.97
Cc1nc(-c2ccccc2)n2nc(NCCCN3CCOCC3)ncc12	5.87
CN(C)C(=O)O[C@H]1CN[C@H](C#Cc2cc3ncnc(Nc4ccc(OCc5cccc(F)c5)c(Cl)c4)c3s2)C1	3.76
NC(=O)c1sc(-n2cnc3ccccc32)cc1OCc1ccccc1Br	4.27
COc1cc(/C=N/Nc2ncnc3c2cnn3C(C)C)ccc1O	23.3
Cc1ccc2c(-c3ccnc(Nc4cccc(C(F)(F)F)c4)n3)c(-c3ccccc3)nn2n1	7.07
CC(C)c1ccc2c(c1)NC(=O)/C2=N/Nc1ccc(S(N)(=O)=O)cc1	6.22
NS(=O)(=O)c1ccc(NC=C2C(=O)Nc3ccc4ncsc4c32)cc1	7.95
CN(C)c1cc2c(Nc3ccc4c(cnn4Cc4ccccc4)c3)ncnc2cn1	2.46
Oc1cccc(-c2nc(-c3ccccc3)[nH]c2-c2ccncc2)c1	8.48
CCn1c(-c2nonc2N)nc2ccc(F)cc21	3.48
CN1CCN(C(=O)c2ccc(NC(=O)Nc3ccc(N(C)c4ccnc(Nc5ccc(CS(C)(=O)=O)cc5)n4)cc3)cc2)CC1	9.79
Nc1nccc(-c2c(-c3ccc(F)cc3)nn3cc(C(F)(F)F)ccc23)n1	0.6

Target: Tyrosine-protein kinase ABL1 (Homo sapiens) (UniProt P00519)
Settings: at 1 µM

Compound	inhibition [%]
Nc1ccc(C#Cc2cncnc2Nc2ccc(OCc3cccc(F)c3)c(Cl)c2)cc1	4
O=S(=O)(CCOCc1ccc(-c2ccc3ncnc(Nc4ccc(OCc5cccc(F)c5)c(Cl)c4)c3c2)o1)c1ccccc1	5.13
Nc1nccc(C#Cc2cncnc2Nc2ccc(OCc3cccc(F)c3)c(Cl)c2)n1	9.58
ON=C1CCc2cc(-c3nc(C4CCNCC4)[nH]c3-c3ccncc3)ccc21	4.12
Cc1cc(O)cc(C)c1/C=C/c1cncc(C(=O)N(C)C)c1	17.9
CCn1c(-c2nonc2N)nc2c(C#CC(C)(C)O)nc(OCCNC)cc21	5.14
Cc1cc(-c2ccccn2)cc(C)c1/C=C/c1cncc(-c2nn[nH]n2)c1	13
NS(=O)(=O)c1ccc(-c2cc3ccncc3cc2OCc2ccccc2)cc1	7.38
CS(=O)(=O)Nc1cccc(-c2ccc3c(NC(=O)C4CC4)n[nH]c3c2)c1	17.9
O=C(Nc1ccc(Oc2ccc3[nH]c(NC(=O)c4ccco4)nc3c2)cc1)Nc1cc(C(F)(F)F)ccc1F	72.2
COc1ccc2ncnc(Nc3ccc(OCc4ccccc4)cc3)c2c1	4.79
COC(=O)c1cncc(/C=C/c2c(C)cc(O)cc2C)c1	62.9
Cc1ccc(C(=O)NC2CC2)cc1-c1ccc2[nH]ncc2c1	0.77
COc1cc2ncnc(Nc3ccc4c(cnn4Cc4ccccc4)c3)c2cc1OC	3.36
Cc1ccc2c(c1)/C(=N/Nc1ccc(S(N)(=O)=O)cc1)C(=O)N2	8.09
CN(C)CCCn1c(-c2nonc2N)nc2cnccc21	4.71
CCCN1CCCC(c2ccc(Nc3nc(Nc4cc(F)ccc4C(N)=O)c4cc[nH]c4n3)c(OC)c2)C1 (centres undefined)	9.3

Compound	inhibition [%]
Cc1ccc(NC(=O)CC2CC2)cc1-c1ccc(C(=O)NCC2CC2)cc1	8.53
Cc1ccc(Nc2ccnc(Nc3cccc(C(N)=O)c3)n2)cc1O	79.5
CN(c1ccc(NC(=O)Nc2ccc(OC(F)(F)F)cc2)cc1)c1ccnc(Nc2cccc(S(N)(=O)=O)c2)n1	71
CS(=O)(=O)CCNCc1nc(-c2ccc3ncnc(Nc4ccc(OCc5cccc(C(F)(F)F)c5)cc4)c3c2)cs1	6.56
Cc1nc(-c2ccccc2)n2nc(NCCCN3CCOCC3)ncc12	5.41
CN(C)C(=O)O[C@H]1CN[C@H](C#Cc2cc3ncnc(Nc4ccc(OCc5cccc(F)c5)c(Cl)c4)c3s2)C1	8.35
NC(=O)c1sc(-n2cnc3ccccc32)cc1OCc1ccccc1Br	9.67
COc1cc(/C=N/Nc2ncnc3c2cnn3C(C)C)ccc1O	73.7
Cc1ccc2c(-c3ccnc(Nc4cccc(C(F)(F)F)c4)n3)c(-c3ccccc3)nn2n1	36.1
CC(C)c1ccc2c(c1)NC(=O)/C2=N/Nc1ccc(S(N)(=O)=O)cc1	32.8
NS(=O)(=O)c1ccc(NC=C2C(=O)Nc3ccc4ncsc4c32)cc1	44.8
CN(C)c1cc2c(Nc3ccc4c(cnn4Cc4ccccc4)c3)ncnc2cn1	5.43
Oc1cccc(-c2nc(-c3ccccc3)[nH]c2-c2ccncc2)c1	43.3
CCn1c(-c2nonc2N)nc2ccc(F)cc21	3.51
CN1CCN(C(=O)c2ccc(NC(=O)Nc3ccc(N(C)c4ccnc(Nc5ccc(CS(C)(=O)=O)cc5)n4)cc3)cc2)CC1	43.9
Nc1nccc(-c2c(-c3ccc(F)cc3)nn3cc(C(F)(F)F)ccc23)n1	0.4
